Compound activity from PubChem BioAssay.
aDG glyco act – alpha-DG glycosylation activation. Pro5-aDG cells, alpha-DG glycosylation AlphaScreen (IIH6); 0% Pro5, 100% B10-LARGE cell signal. activation, % at 10 µM. 0.22% of 360,000 active. AID 624168;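 active = activation of at least 8% versus controls, or a plate z-score of at least 8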;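 also: Pro5 are CHO cells carrying HIG-tagged alpha-DG that lacks glycosylation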
TAG inh – reduces triacylglycerol accumulation in H9c2 cells | inhibition, % at 12.5 µM | 0.66% of 230,000 active | Nile Red lipid (TAG) fluorescence; cells loaded with 200 µM oleic acid;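 active = pattern-corrected inhibition of lipid staining of at least 50% with the nuclear-stain viability signal not falling by more than 50%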;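 also: 0% = DMSO wells and 100% = triacsin C control wells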
MPTP block – blocks calcium-induced mitochondrial swelling. 1.4% of 360,000 active. inhibition, % at 10 µM. isolated mouse mitochondria, Ca2+ swelling absorbance, 30 min. AID 602449;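 active = inhibition of 50% or more, scaled per plate between neutral and stimulator controls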;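 also: 0% = DMSO wells given calcium and 100% = 1 mM EGTA wells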
NadD inh – inhibitors of Staphylococcus aureus NadD | purified NadD enzyme, colorimetric absorbance read-out | inhibition, % at 20 µM | 0.78% of 360,000 active | AID 602399; in the data active = inhibition above about 26%
Rh123 counter – Rhodamine 123 counter-screen of mitochondrial pore hits; shares compounds with MPTP block; isolated mitochondria, membrane potential, Rhodamine 123 fluorescence; inhibition, % at 10 µM; 78% of 5,000 active; AID 624504; in the data active = inhibition above about 22%;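 also: 0% = DMSO vehicle and 100% = positive control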
MPTP abs DR – dose response confirmation of mitochondrial permeability transition pore inhibitors; isolated mitochondria swelling, absorbance; 58% of 780 active; IC50, µM; shares compounds with MPTP block; in the data active = IC50 below about 20 µM
MPTP cs DR – MPTP inhibitor counter-screen activity, dose response; 49% of 780 active; shares compounds with MPTP block; isolated mitochondria counterscreen, fluorescence read-out; IC50, µM; in the data active = IC50 below about 80 µM
* = called active by the depositor; i = inactive; / = no result given; ! = a repeat was not active. Hits are enriched below; roughly 2.7% of the tested compounds scored in any of these assays.

SMILES	aDG glyco act	TAG inh	MPTP block	NadD inh	Rh123 counter	others
CNC(=O)Nc1cccc(C(F)(F)F)c1	-0.1	0.1	4.9	0.7	/
CCCCCCc1cc2cc(C(=O)Nc3ccccc3OC)c(=O)oc2cc1O	0.1	/	57.0*	2.4	-5.3	MPTP abs DR=2.57*;MPTP cs DR=<2.5*
CCSc1nnc(NC(=O)CSc2nc(CC)nc3c2c(=O)n(C)c(=O)n3C)s1	0.0	1.3	66.2*	1.0	19.4	MPTP abs DR=i;MPTP cs DR=>80
CC(C)CC(=O)Nc1ncc([N+](=O)[O-])s1	0.0	1.5	66.9*	-4.8	56.0*
CCOc1ccc(NC(=O)CN(C)C(=O)CC(NC(=O)c2ccccc2)c2ccccc2)cc1OCC (configuration not stated)	0.1	3.6	-0.4	-2.9	/
O=C(Nc1ccccc1)Nc1ncc([N+](=O)[O-])s1	-0.7	-15.8	87.6*	-0.7	81.9*
O=C(Nc1ncc(S(=O)(=O)c2ccc([N+](=O)[O-])cc2)s1)c1ccc2ccccc2c1	0.2	/	94.5*	26.4	31.0*
CC(C)(C)[C@H]1COC(=O)[C@H](NC(=O)OCC2c3ccccc3-c3ccccc32)C/C=C\C[C@@H](CC(=O)N[C@@H](CO)Cc2ccccc2)C(=O)N1	-0.3	-15.9	-0.5	7.0	/
CCCCc1cc(=O)oc2cc(C)cc(O)c12	0.5	/	85.8*	-1.7	95.5*
COc1cc(C)ccc1OCCCCOc1ccccc1C(C)=O	0.9	-41.8	95.3*	-4.7	84.8*
Clc1ccc(/C=C/c2nc3ccccc3[nH]2)cc1	0.5	/	80.1*	-3.6	84.7*
Cc1ccc(S(=O)(=O)Nc2ccccc2-c2ccccc2NS(=O)(=O)c2ccc(C)cc2)cc1	0.4	-3.8	23.5	3.2	/
CCOC(=O)c1cc(-c2ccccc2)sc1NC(=O)C(C)OC(=O)c1cccnc1OCC (configuration not stated)	-0.1	/	67.6*	-8.6	-0.6	MPTP abs DR=>100;MPTP cs DR=>80
CCN(CC)CCN1CCN(c2cncc(-c3ccc4ccccc4c3)n2)CC1	-0.1	1.3	-2.3	-5.9	/
Cn1c2c(c3ccccc31)CCN(CCCCN1CCN(c3ccccc3)CC1)C2=O	0.2	-56.0	2.1	-3.5	/
Cc1cc(C(=O)OCC(=O)N2CCc3ccccc32)ccc1[N+](=O)[O-]	0.1	0.7	-0.9	1.4	/
COc1ccc(O)c(/C=N/NC(=S)Nc2cccc(S(=O)(=O)N(C)C)c2)c1	0.5	/	50.9*	-1.1	83.5*
Cc1cc(C(=O)CSc2nnc(-c3ccc4c(c3)OCO4)o2)c(C)n1-c1ccc(F)cc1	-0.1	-3.4	94.4*	1.0	41.9*
CC(C)C[C@H]1CNC(=S)N1C[C@H]1CCCN1C[C@H](Cc1ccc(O)cc1)N1C[C@H](Cc2ccccc2)N(CC2CCCCC2)C1=S	0.1	/	0.1	8.6	/
CN1CCN(C(=O)c2cccc3c(-c4ccc(F)c(F)c4)coc23)CC1	-0.2	11.9	0.0	-0.9	/
O=C(COc1ccc2c(c1)oc(=O)c1ccccc12)NCCCN1CCOCC1	-0.1	/	1.7	-3.2	/
CN1CCN(C2Cc3ccccc3Sc3ccc(Cl)cc32)CC1 (configuration not stated)	-0.1	-16.1	87.3*	-10.2	-7.0	MPTP abs DR=6.83*;MPTP cs DR=44.8*
NS(=O)(=O)c1ccc(CCNc2ncnc3sccc23)cc1	1.3	-74.5	73.7*	-0.3	80.8*
COc1cc(C2NCC(c3ccc(Cl)cc3Cl)c3c2[nH]c2ccccc32)cc(OC)c1OC (configuration not stated)	0.2	/	88.1*	23.4	-20.7	MPTP abs DR=i;MPTP cs DR=>80
CCS(=O)(=O)c1nc(S(=O)(=O)c2ccc(C)cc2)c(N2CCC(O)CC2)s1	-0.2	/	-0.6	-5.5	/
SMILES	aDG glyco act	TAG inh	MPTP block	NadD inh	Rh123 counter	others
COc1ccccc1NS(=O)(=O)c1ccc(NN=C2CCCC2)c([N+](=O)[O-])c1	2.2	-41.0	60.0*	-0.6	46.9*
Cc1ccc(OCCNC(=O)c2cc(C(=O)NCCOc3ccc(C)cc3)cc([N+](=O)[O-])c2)cc1	1.7	/	73.8*	-6.6	83.2*
Cc1cccc(OCC(=O)N(C)CC(=O)Nc2cccc(F)c2)c1C	0.2	1.1	-0.3	-3.6	/
COc1ccccc1C(=O)NNC1=C(C(=O)C(F)(F)F)CCC1	-0.2	/	5.8	9.0	/
Cc1ccc(S(=O)(=O)N(C)C)cc1NC(=O)C(C)OC(=O)c1cc[n+]([O-])cc1 (configuration not stated)	0.0	5.8	1.2	5.1	/
CCOC(=O)C1=CCN(S(=O)(=O)c2ccc(C)cc2)[C@H]1c1ccccc1Cl	-0.1	/	0.0	-2.6	/
CC(CCCC(C)(C)O)NC(=O)c1cc(COc2ccc3ncccc3c2)on1 (configuration not stated)	1.4	-1.9	92.3*	5.7	78.8*
CC(C)[C@H](NC(=O)OC(C)(C)C)c1cc(C(=O)NC2CC2)c(N)s1	0.6	/	-0.4	/	/
O=C(c1cc(C2CCCCN2C(=O)CCCc2ccccc2)on1)N1CCOCC1 (configuration not stated)	0.0	-4.6	0.0	3.6	/
Cc1ccc(OCCNS(=O)(=O)c2ccc(N3CCCC3=O)cc2)cc1	2.0	-7.8	83.6*	1.6	69.7*
CCOC(=O)CSc1n[nH]c(=S)s1	-0.1	-13.7	1.3	-2.4	/
CCCC(=O)Nc1c(-c2cccc(OC)c2)c(=O)c2ccccc2n1C	-0.2	/	0.1	-2.2	/
Cc1ccc(N=Cc2cc(Cc3ccccc3Cl)cc([N+](=O)[O-])c2O)c(O)c1	0.7	-4.1	84.4*	42.3*	53.4*
CC(C)N(Cc1nccn1C)C(=O)c1cc(COc2ccc3ncccc3c2)on1	0.3	-24.6	26.0	6.6	/
CCOc1ccc(C2C=C(c3ccc(C)cc3)Nc3nnnn32)cc1 (configuration not stated)	-0.1	11.0	73.1*	10.1	26.0*
C=CCN(CC=C)Cc1c(O)ccc2c(=O)c(-c3ccccc3)coc12	0.1	/	-0.5	-4.0	/
O=C1CN(C(=O)CSc2nc(-c3ccccc3)cs2)c2ccccc2N1	0.2	/	-0.4	-5.3	/
COc1cccc2cc(C(=O)OCc3ccccc3)c(=O)oc12	-0.1	/	0.2	-3.3	/
COc1ccccc1NS(=O)(=O)c1cc(NC(=S)Nc2cc(C)cc(C)c2)ccc1Cl	-0.1	/	97.4*	10.1	94.3*
CSc1ccc2c(c1)C(N1CCN(C)CC1)Cc1ccccc1S2 (configuration not stated)	0.0	-1.5	104.0*!	-4.8	-17.5
COC(=O)c1ccccc1OCCCOc1ccc(C=O)cc1OC	0.0	-8.7	57.5*	-6.8	-8.3	MPTP abs DR=11.4*;MPTP cs DR=>80
S=C(Nc1cc(Cl)cc(Cl)c1)NC1CCN(Cc2ccccc2)CC1	1.5	15.9	53.9*	0.3	89.3*
COc1ccc(CC(=O)NC2CC2)cc1OC	-0.2	/	0.0	-5.0	/
CN(CC(=O)NC(=O)NCc1ccccc1)CC(=O)Nc1ccc(Cl)c(Cl)c1	0.4	-11.5	2.6	-1.5	/
COc1ccc(C(=O)NC(=O)CSc2n[nH]c(N)n2)cc1	-0.1	-16.4	-1.2	-2.6	/
O=C(O)c1ccccc1C(=O)c1ccc2oc(=O)[nH]c2c1	-0.1	1.3	0.0	1.5	/
FC(F)(F)c1cccc(NC(=S)NC(c2ccccc2)c2ccccc2)c1	1.7	/	70.3*	-5.3	83.4*
Cc1cc(-c2nc(-c3ccncc3)no2)ccc1[N+](=O)[O-]	-0.2	/	1.0	-2.1	/
Cc1cccc(NC(=O)NCCc2ccc(Cl)cc2)c1	0.7	-7.4	5.9	0.8	/
